Results reported in PubChem BioAssay (NCATS).
Inconclusive results are not listed. Activity calls are given as the source filed them. Unless noted, the call rests on the fitted dose curve; in most records, active means well fitted curve in the direction sought with a large enough effect; inconclusive means small, poorly fitted or top-dose-only effect, or another doubt; inactive means no such curve, though single readings can be large; an effect the other way counts as inactive or inconclusive.

Assays:
[1] = Cytometric Cell-Based qHTS for Inhibitors of the mTORC1 Signaling Pathway in MEF (Tsc2-/-, p53-/-) Cells (AID 2660);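 further: percent of cells above a phospho-rpS6 to PI ratio cutoff in each well; series mostly up to about 38 µM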
Summary of the method: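 Cells are plated, treated with compound for 24 hrs at 37 degree Celsius, then fixed, blocked and immunostained for phospho-rpS6 Ser235/236. Propidium iodide counterstain follows. Per-well % positive cells is derived from the PI-normalized phospho-S6 signal.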

[2] = High Content Imaging Cell-Based qHTS for Inhibitors of the mTORC1 Signaling Pathway in MEF (Tsc2-/-, p53-/-) Cells (AID 2666);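 further: percent of cells scored positive for phospho-rpS6 Ser235/236 immunostaining by imaging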
Summary of the method: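 Phospho-rpS6 (Ser235/236) immunofluorescence, normalized and scored as % positive cells using rapamycin and DMSO controls, was read in empty-vector Tsc2-/-, p53-/- MEFs after 24 h compound exposure at 37 C; propidium iodide counted cells.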

[3] = High Content Imaging Cell-Based qHTS for Inhibitors of the mTORC1 Signaling Pathway in MEF Cells (AID 2667);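 further: Tsc2-/- p53-/- MEFs stably re-expressing wild-type Tsc2 exposed 24 h; series mostly up to about 38 µM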
Summary of the method: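 WT MEFs (Tsc2-/-, p53-/- re-expressing Tsc2), in DMEM + 10% FBS, were treated with compound for 24 h at 37 C. Cells were then fixed and stained for phospho-rpS6 Ser235/236 with propidium iodide as cell count. Values are % positive cells, with thresholds set against rapamycin-treated cells.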

[4] = Validation screen for inhibitors of Lassa infection (AID 463096; calls by dose curve)
[5] = Validation screen for small molecules that induce DNA re-replication in MCF 10A normal breast cells (AID 463097); further: nearly all actives have a fitted effect of over 60% in size
Summary of the method: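 MCF 10A cells exposed to compound 48 hr at 37 C, 5% CO2, then Hoechst-stained 40 min. Laser-scanning imaging of nuclear DNA content (405 nm ex, 500-530 nm em); re-replication scored as rise in nuclei with elevated fluorescence intensity.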

[6] = biological target: Ubiquitin carboxyl-terminal hydrolase 2 (Homo sapiens) (UniProt O75604); test: qHTS Validation Assay for Inhibitors of Ubiquitin-specific Protease USP2a Using CHOP2 as the Reporter (AID 463106)
Ubiquitin carboxyl-terminal hydrolase 2 (Homo sapiens), sequence (O75604 whole entry, looked up): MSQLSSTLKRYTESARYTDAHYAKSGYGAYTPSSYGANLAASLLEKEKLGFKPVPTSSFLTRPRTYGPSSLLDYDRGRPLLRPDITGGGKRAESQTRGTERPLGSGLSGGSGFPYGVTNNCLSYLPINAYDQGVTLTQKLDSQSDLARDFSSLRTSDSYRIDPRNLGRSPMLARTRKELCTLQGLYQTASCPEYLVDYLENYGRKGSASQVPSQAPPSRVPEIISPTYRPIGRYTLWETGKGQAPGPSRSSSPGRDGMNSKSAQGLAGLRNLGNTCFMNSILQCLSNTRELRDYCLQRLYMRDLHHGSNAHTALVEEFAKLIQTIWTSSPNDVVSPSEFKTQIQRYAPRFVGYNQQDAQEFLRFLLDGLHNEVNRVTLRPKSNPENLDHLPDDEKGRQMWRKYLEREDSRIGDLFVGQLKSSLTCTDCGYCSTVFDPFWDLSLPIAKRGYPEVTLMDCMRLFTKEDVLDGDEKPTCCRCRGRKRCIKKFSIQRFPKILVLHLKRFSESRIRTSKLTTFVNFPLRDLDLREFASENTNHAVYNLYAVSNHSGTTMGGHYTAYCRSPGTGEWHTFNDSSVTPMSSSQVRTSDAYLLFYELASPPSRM
Summary of the method: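 USP2 core (10 nM final) was preincubated with compound 30 min at RT in pH 8.0 Tris/CaCl2/beta-ME/CHAPS buffer. Ub-CHOP2 and reporter substrate (25 nM final each) were then added, with fluorescence (Ex 485/Em 531) read after 60 min. Data were normalized to NEM full inhibition and fitted to concentration-response curves.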

[7] = biological target: DNA polymerase III PolC-type (Bacillus subtilis (strain 168)) (UniProt P13267); test: qHTS Validation Assay for the Inhibitors of DNA Replication in Gram-Positive Bacteria (AID 485295);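 further: PicoGreen fluorescence of double-stranded DNA made on primed circular M13 template; series mostly up to about 57 µM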
DNA polymerase III PolC-type (Bacillus subtilis (strain 168)), sequence (P13267 whole entry, looked up): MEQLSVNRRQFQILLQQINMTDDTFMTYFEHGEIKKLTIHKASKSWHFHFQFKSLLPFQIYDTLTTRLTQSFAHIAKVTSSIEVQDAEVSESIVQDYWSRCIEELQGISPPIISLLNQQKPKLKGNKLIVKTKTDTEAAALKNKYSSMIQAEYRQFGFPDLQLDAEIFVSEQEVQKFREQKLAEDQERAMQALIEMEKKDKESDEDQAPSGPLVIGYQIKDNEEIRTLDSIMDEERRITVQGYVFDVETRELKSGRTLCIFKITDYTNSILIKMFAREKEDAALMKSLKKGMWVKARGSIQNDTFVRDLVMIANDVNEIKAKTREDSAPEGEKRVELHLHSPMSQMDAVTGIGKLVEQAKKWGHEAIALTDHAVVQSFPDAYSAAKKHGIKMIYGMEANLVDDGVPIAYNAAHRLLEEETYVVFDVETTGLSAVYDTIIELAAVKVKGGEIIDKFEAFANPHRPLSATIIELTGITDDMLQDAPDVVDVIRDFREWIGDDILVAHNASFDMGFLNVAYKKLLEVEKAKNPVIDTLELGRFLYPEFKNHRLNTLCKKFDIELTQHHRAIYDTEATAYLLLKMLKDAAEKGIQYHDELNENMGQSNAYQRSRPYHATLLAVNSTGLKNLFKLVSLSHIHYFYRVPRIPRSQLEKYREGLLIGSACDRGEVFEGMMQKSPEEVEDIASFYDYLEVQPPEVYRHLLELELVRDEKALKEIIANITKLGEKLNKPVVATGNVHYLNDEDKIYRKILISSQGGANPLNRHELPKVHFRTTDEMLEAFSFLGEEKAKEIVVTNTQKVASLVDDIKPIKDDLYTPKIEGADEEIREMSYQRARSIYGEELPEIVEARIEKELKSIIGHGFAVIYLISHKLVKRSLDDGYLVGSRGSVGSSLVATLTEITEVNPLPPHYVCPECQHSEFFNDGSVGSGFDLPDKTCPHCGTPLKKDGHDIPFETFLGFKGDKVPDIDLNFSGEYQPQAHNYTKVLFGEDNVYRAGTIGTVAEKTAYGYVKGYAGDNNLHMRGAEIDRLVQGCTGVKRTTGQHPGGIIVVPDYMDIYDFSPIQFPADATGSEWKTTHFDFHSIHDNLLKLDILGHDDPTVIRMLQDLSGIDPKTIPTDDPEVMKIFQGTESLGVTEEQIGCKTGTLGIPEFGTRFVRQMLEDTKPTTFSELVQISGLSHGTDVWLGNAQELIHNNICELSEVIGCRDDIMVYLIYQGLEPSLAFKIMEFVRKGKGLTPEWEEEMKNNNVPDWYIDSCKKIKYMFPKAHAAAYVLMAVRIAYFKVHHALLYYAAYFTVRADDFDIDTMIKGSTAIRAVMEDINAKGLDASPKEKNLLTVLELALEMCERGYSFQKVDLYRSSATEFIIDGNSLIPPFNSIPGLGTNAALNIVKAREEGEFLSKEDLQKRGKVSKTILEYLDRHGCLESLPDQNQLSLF
Summary of the method: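 Reconstituted B. subtilis Pol III holoenzyme (PolC, beta clamp, SSB, primase) preincubated with compound, then M13Gori single-stranded circular template with dNTPs/NTPs added; room temperature reaction. Stopped with EDTA/PicoGreen; dsDNA fluorescence read, EDTA as full-inhibition control.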

[8] = biological target: Tumor susceptibility gene 101 protein (Homo sapiens) (UniProt Q99816); test: qHTS Validation Assay for Iinhibitors of HIV-1 Budding by Blocking the Interaction of PTAP/TSG101 (AID 485342; calls by dose curve)
Tumor susceptibility gene 101 protein (Homo sapiens), sequence (Q99816 whole entry, looked up, the tested form may be a part): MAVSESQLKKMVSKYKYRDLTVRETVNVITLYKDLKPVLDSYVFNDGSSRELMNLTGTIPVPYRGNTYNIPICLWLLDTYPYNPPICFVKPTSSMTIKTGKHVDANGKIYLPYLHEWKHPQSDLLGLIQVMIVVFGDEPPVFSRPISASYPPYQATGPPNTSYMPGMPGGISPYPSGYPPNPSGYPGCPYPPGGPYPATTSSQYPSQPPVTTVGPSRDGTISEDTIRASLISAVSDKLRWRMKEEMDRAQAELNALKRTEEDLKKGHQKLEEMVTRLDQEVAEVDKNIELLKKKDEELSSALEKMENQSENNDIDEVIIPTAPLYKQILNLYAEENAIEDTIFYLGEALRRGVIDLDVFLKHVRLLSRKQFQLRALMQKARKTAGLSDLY
Summary of the method: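 Tsg101 binding domain (10 uM) with FITC-labeled PTAP peptide (50 nM) in HEPES pH 7.5 buffer, 20 min at r.t. with compounds. Binding measured by fluorescence polarization.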

[9] = qHTS Validation Assay to Find Inhibitors of Chronic Active B-Cell Receptor Signaling (AID 485345; active means well fitted curve in the direction sought with a large enough effect in the main read-out, with a control signal flat, not every such curve was filed as active)
Summary of the method: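 TMD8 ABC-DLBCL cells stably carrying doxycycline-inducible IkappaBalpha–green luciferase fusion plus unfused red luciferase; compounds 46 uM to 3 nM, 4 h at 37C with doxycycline. Corrected green/red luminescence ratio normalized to 10 uM MG-132 and basal cell wells; curves fitted.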

[10] = Cytometry Cell-Based qHTS for Inhibitors of the mTORC1 Signaling Pathway in MEF cells (AID 2668);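 further: Tsc2-/- p53-/- mouse embryonic fibroblasts stably re-expressing wild-type Tsc2; percent cells positive for phospho-rpS6 Ser235/236 relative to propidium iodide stain; series mostly up to about 38 µM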
Summary of the method: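 MEFs (Tsc2-/-, p53-/- stably expressing WT Tsc2) treated 24 h at 37 degree Celsius, fixed, stained with Alexa-488 anti-phospho-rpS6 Ser235/236 and propidium iodide; Acumen laser scanning. Reported as % positive cells, phospho-S6 normalized to PI.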

Measured: Potency

NC(=NCCC[C@H](N)C(=O)O)N[N+](=O)[O-]
not listed: [10]
inactive: all other assays above

CCCN1CCO[C@@H]2c3cc(O)ccc3OC[C@H]21
not listed: [10]
inactive: all other assays above

CCCN(CCC)C1CCc2ccc(O)cc2C1 (centres undefined)
not listed: [10]
inactive: all other assays above

NCCc1c[nH]c2ccccc12
not listed: [10]
inactive: all other assays above

CCCN1CCC[C@H](c2cccc(O)c2)C1
not listed: [8] | [10]
inactive: all other assays above

NCc1cc(=O)[nH]o1
not listed: [8] | [10]
inactive: all other assays above

NCCc1c[nH]c2ccc(O)cc12
not listed: [8] | [10]
inactive: all other assays above

CS(=N)(=O)CC[C@H](N)C(=O)O (some centres undefined)
not listed: [8] | [10]
inactive: all other assays above

NC(=O)CN1CC(O)CC1=O (centres undefined)
not listed: [8] | [10]
inactive: all other assays above

c1ccc2sc(C3(N4CCCCC4)CCCCC3)cc2c1
not listed: [8]
inactive: all other assays above

NC1CC1c1ccccc1 (centres undefined)
not listed: [10]
inactive: all other assays above

COc1cc(C(O)CN)ccc1O (centres undefined)
not listed: [8] | [10]
inactive: all other assays above

CC(Cc1ccc(O)cc1)NCC(O)c1cc(O)cc(O)c1 (centres undefined)
not listed: [6] | [8]
inactive: all other assays above

C[C@@H]1O[C@H](C[N+](C)(C)C)C[C@H]1O
not listed: [8] | [10]
inactive: all other assays above

Oc1ccc2c3c1O[C@H]1c4[nH]c5c(c4C[C@@]4(O)[C@@H](C2)N(CC2CC2)CC[C@]314)C[C@@]1(O)[C@H]2Cc3ccc(O)c4c3[C@@]1(CCN2CC1CC1)[C@H]5O4
not listed: [8]
inactive: all other assays above

O=C(Cc1ccc(Cl)c(Cl)c1)N1CCCCC1CN1CCCC1 (centres undefined)
not listed: [8] | [10]
inactive: all other assays above

C[C@@H](N)Cc1cnc[nH]1
not listed: [8] | [10]
inactive: all other assays above

O=C1CCCN1CC#CCN1CCCC1
not listed: [10]
inactive: all other assays above

S=C(NC1CCCCC1)N1CCC(c2cnc[nH]2)CC1
not listed: [8] | [10]
inactive: all other assays above

CC(=O)NCCc1c[nH]c2ccccc12
not listed: [8] | [10]
inactive: all other assays above

O=C(O)Cc1cnc[nH]1
not listed: [8] | [10]
inactive: all other assays above

O=C(O)[C@@H]1CCN1
not listed: [8] | [10]
inactive: all other assays above
